Compounds without any hit were thinned out: in the full panel of roughly 83,000, 20% have a hit.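 Cell lines were cultured in 96-well plates, exposed to a single compound concentration, and assessed for percent growth 48 hours later.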 Values without a mark were called inactive. The source made the active and inactive calls.
These molecules were tested on HL-60(TB) leukemia (assay: NCI-60 one-dose screen, 48 h (100 = growth as untreated, 0 = no growth, -100 = all killed)). Settings: 10 µM unless noted.
Method: Growth inhibition of the HL-60(TB) human tumor cell line is measured as a screen for anti-cancer activity. Cells are grown in 96 well plates and exposed to the test compound for 48 hours. Compounds are tested at a single concentration, which is 10^-5 M for most compounds. The reported endpoint is percent growth (GI% or GIPRCNT), where numbers from 0 - 100% represent growth inhibition, and numbers from -100% - 0 represent cell death. For example, a value of 40 represents 60% growth inhibition. A value of 0 means no net growth occurred over the course of the experiment. A value of -40 indicates 40% of cells at the beginning of the experiment died by the end of the experiment. A value of -100 means all cells are dead at the end of the experiment.
NCI-60 Human Tumor Cell Lines Screen was performed using the standard one-dose NCI protocol, which is described in more detail at https://dtp.cancer.gov/discovery_development/nci-60/default.htm.
Compounds with GIPRCNT values below 10 were considered active. Activity score was based on GIPRCNT using the following formula: […]
Score is 0 for GIPRCNT values of 100 or above, 50 for GIPRCNT values of 0, and 100 for GIPRCNT values of -100.

Compound	growth
C/C=C1\SC(=S)NC1=O	110%
CCn1c(CN2CCN(Cc3ccccc3)CC2)nc2cc(NC(=O)c3cccs3)ccc21	-51.2% (active)
Cc1ccc(S(=O)(=O)n2cc(CNc3ccc(N4CCOCC4=O)cc3)c3ccccc32)cc1	66.7%
CC(C)CSc1oc(-c2ccccc2)nc1S(=O)(=O)c1ccccc1	82%
O=C(/C(=C/c1ccc([N+](=O)[O-])cc1)SCc1ccccc1)c1ccc(Cl)cc1	74.4%
CCc1cccc(Sc2cc(C(=O)N3Cc4ccc(OCCN(C)C)cc4C3)ccc2O)c1	50.3%
COc1ccc2nccc(Cl)c2c1	103%
C#C[C@H](O)/C=C/CCCCCCC#C[C@H](O)CC[C@@H](O)C#CCCCCCC/C=C/[C@@H](O)C#C	-70.8% (active)
CN(C)CCN(C)CC(C)(C)C(=O)/C=C/c1ccc(Cl)c(Cl)c1	-41.9% [100 µM] (active)
C#CCC1(c2ccc(F)c(F)c2)NS(=O)(=O)c2ccccc21 (stereo not given)	89.2%
O=C(Cc1nc2ccc([N+](=O)[O-])cc2nc1CC(=O)c1cccnc1)c1cccnc1	67.5%
NCCOc1ncccc1/C=C1\c2ccccc2-c2ccc(F)cc21	-38.6% (active)
C(=N\Nc1nnc2n1N=C(c1ccccc1)CS2)/c1ccc(OCc2ccccc2)cc1	97.6%
NC(=O)c1ccc2nc3c(n2c1)C(=O)C(=O)c1ccccc1-3	-42.2% (active)
O=S(=O)(NCCNc1nccc(-c2c(-c3cccc(O)c3)nc3occn23)n1)c1ccc(Cl)cc1	76.4%
COc1ccc2oc(=O)cc(C(c3ccc[nH]3)c3ccc[nH]3)c2c1	-20.2% (active)
Clc1ccccc1[C@@H]1C[C@@H]2Cc3cc(Br)c4ccccc4c3N1O2	7.98% (active)
CC(=O)Nc1cccc(-c2ccc3c(c2)NC(=O)/C3=C\c2ccc[nH]2)c1	20.2%
CS(=O)(=O)Nc1cc(-c2ccc3ncnc(Nc4ccc(F)c(Cl)c4)c3c2)ccc1Cl	65.3%
N#Cc1c(-c2ccccc2)cc(-c2ccccc2)n(CCCCC(=O)NO)c1=O	11%

Compound	growth
C#Cc1cccc(Nc2nc3ccc([N+](=O)[O-])cc3nc2Nc2cccc(C#C)c2)c1	-33.9% (active)
CS(=O)(=O)Nc1cc(-c2ccc3ncnc(Nc4cccc(Cl)c4F)c3c2)cnc1Cl	80.1%
Cc1ccc(/C=C2\COc3ccc(O)cc3C2=O)cc1	-31.7% (active)
OCCn1cc(-c2nc(-c3c[nH]c4ncccc34)cs2)c2ccccc21	79.1%
S=c1nc(-c2ccccc2)oc(=NC2CCCCC2)n1C1CCCCC1	-36.5% (active)
NC(=O)NNC(=O)c1ccccc1	103%
COc1cc(NC(C)CCCN)c2ncccc2c1Sc1ccc(Cl)cc1 (stereo not given)	81.3%
Cc1c(C(=O)C(SC(=S)N2CCOCC2)SC(=S)N2CCOCC2)nnn1-c1ccc([N+](=O)[O-])cc1	91.3%
COc1ccc2nc3ccccc3c(NCc3ccccc3)c2c1	8.18% (active)
O=NC1CC=CCC1c1ccccc1 (stereo not given)	92.6%
S=C(NCc1ccccc1)NCc1ccccc1	84.7%
CCC1(CC)C(OC)NC(Br)=C(C#N)C1(C#N)C(N)=O (stereo not given)	93.1%
CCN1C(=O)N(CC)C2C1NN=c1s/c(=C\c3ccccc3)c(=O)n12 (stereo not given)	-45.3% (active)
COc1cc(/C=N/NC(=O)c2cnn3c2NC(c2ccccc2)C3)cc(OC)c1OC (stereo not given)	81.1%
CC(=O)N(C)N=Nc1ccc(C)cc1	117%
Nc1ccc(N(O)/C=C2\C=CC=CC2=O)cc1N	73.2%
CC[C@]12C=CCN3CC[C@@]4(c5ccc(OC)cc5N(C)[C@H]4[C@@](O)(C(=O)OC)[C@@H]1OC(=O)CCCN1CCOCC1)[C@@H]32	97.5%
Oc1c(N=Nc2nn[nH]n2)ccc2ccccc12	98.2%
O=C(NCc1ccccc1)C1CN(c2ccc(Cl)cc2)N(c2ccc(Cl)cc2)C1=O (stereo not given)	81.7%
O=c1ccn2c(n1)OC1CC2OC1COC(c1ccccc1)(c1ccccc1)c1ccccc1 (stereo not given)	89.2% [100 µM]

From PubChem BioAssay (NCI)
